Shown are actives, neighbours in structure and some others; about 2.5% of the full set was active somewhere.
Cruzain Triton: qHTS Assay for Promiscuous and Specific Inhibitors of Cruzain (with detergent); Cruzipain (Trypanosoma cruzi), P25779; purified cruzain, Z-FR-AMC fluorescence, 0.01% Triton; Potency, µM, for the others: max response, negative = inhibition, actives largely listed as inhibitors; hit rate 0.43% among 200,000;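 also: plate controls were neutral wells for no effect and buffer without enzyme for full effect; nearly all actives have a fitted effect of over 40% in size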
Target sequence (P25779 123-467 limits assumed): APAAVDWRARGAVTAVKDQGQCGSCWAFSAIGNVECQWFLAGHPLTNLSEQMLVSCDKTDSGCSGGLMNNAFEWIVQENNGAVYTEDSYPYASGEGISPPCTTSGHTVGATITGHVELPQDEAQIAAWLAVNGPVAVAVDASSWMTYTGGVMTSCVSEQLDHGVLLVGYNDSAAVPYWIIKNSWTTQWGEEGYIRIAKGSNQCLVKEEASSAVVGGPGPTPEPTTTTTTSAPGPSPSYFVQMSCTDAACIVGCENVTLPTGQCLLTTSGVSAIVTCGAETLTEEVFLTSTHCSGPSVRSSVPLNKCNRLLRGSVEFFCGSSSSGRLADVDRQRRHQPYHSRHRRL
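Cruzain (1.5 nM) preincubated 15 min at RT with compound in 100 mM sodium acetate pH 5.5, 5 mM DTT, 0.01% Triton X-100. Reaction started with 2 uM Z-FR-AMC; AMC fluorescence (ex 360/em 450 nm) change over 60 s gave rate.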
Cruzain noTriton: qHTS Assay for Promiscuous and Specific Inhibitors of Cruzain (without detergent). Cruzipain (Trypanosoma cruzi), P25779. purified cruzain, Z-FR-AMC fluorescence, no detergent. Potency, µM, for the others: max response, negative = inhibition, actives largely listed as inhibitors. hit rate 2.3% among 200,000;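 also: plate controls were enzyme without inhibitor for no effect and buffer without enzyme for full effect; nearly all actives have a fitted effect of over 40% in size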
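Detergent-free condition (0.00005% Triton X-100) in acetate buffer pH 5.5 with DTT. 1.5 nM enzyme and compound were pre-mixed 15 min, then 2 uM Z-FR-AMC substrate added; reaction progress from fluorescence change between first and third reads (60 s).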
Starred values were filed as active, the others as inactive; ! = not active in a repeat. Calls follow the shape of the dose curve; as a rule, active = well fitted curve in the direction sought with a large enough effect; inconclusive = small, poorly fitted or top-dose-only effect, or another doubt; inactive = no such curve, though single readings can be large; an effect the other way counts as inactive or inconclusive. Potency is read from the fitted curve at half-maximal effect.

`Cc1ccc(CNC(=O)c2nn(C)c3c2CSc2ccc(C)cc2-3)cc1` gave Cruzain Triton -3.5% and Cruzain noTriton 20µM*.
COc1cccc(NC(=O)C(C)n2c(=O)cc(C(F)(F)F)c3c(C)nn(C)c32)c1 (stereo unspecified) was read as Cruzain Triton -1.5% and Cruzain noTriton inconclusive.
`COc1ccccc1N1CCN(S(=O)(=O)c2ccc(F)c(C(=O)Nc3ccc(Cl)cc3C(F)(F)F)c2)CC1` gave Cruzain Triton 0.5% and Cruzain noTriton inconclusive.
`O=C(NCc1ccco1)c1ccc2c(c1)N(Cc1ccccc1)C(=O)c1ccccc1S2` gave Cruzain Triton 0.6% and Cruzain noTriton inconclusive.
Screening Cn1c(=O)c(CCc2ccccc2)nc2cnc(N3CCNCC3)nc21 returned Cruzain Triton -1.0% and Cruzain noTriton 2.5%.
For c1cn2cc(CSC3CCCCC3)nc2s1 the results were Cruzain Triton -0.7% and Cruzain noTriton -4.1%.
For Cc1ccccc1C(=O)N1CCc2cc(-c3nc(NC(=O)Cc4ccc5c(c4)OCO5)sc3C)ccc21 the results were Cruzain Triton -14.5% and Cruzain noTriton 3.16µM*.
Cc1cccc(C(=O)O/N=C(\N)c2ccc(Br)cc2)c1 was read as Cruzain Triton 0.2% and Cruzain noTriton 3.1%.
Screening CC1CCn2c(nc3cc(C(=O)NCc4ccc(OC(C)C)cc4)ccc32)C1 (stereo unspecified) returned Cruzain Triton 1.1% and Cruzain noTriton -4.9%.
CN(C)CC/C=C1/c2ccccc2Sc2c(O)cc(Cl)cc21 was read as Cruzain Triton -15.1% and Cruzain noTriton 25.1µM*.
`O=C(COC(=O)c1n[nH]c2ccccc12)Nc1ccc([N+](=O)[O-])cc1` gave Cruzain Triton -5.7% and Cruzain noTriton 10µM*.
CCOC(=O)c1c(-c2ccccc2)oc2ccc(NS(=O)(=O)c3ccccc3)cc12 was read as Cruzain Triton -6.6% and Cruzain noTriton -26.3%.
For CCOC(=O)c1cnn(-c2nc(C)nc3sc4c(c23)CCC4)c1N the results were Cruzain Triton 3.9% and Cruzain noTriton inconclusive.
`COc1ccc(C2/C=C\CN(C(=O)OCC3c4ccccc4-c4ccccc43)CC(=O)N2Cc2cccc(F)c2)cc1` (stereo unspecified) gave Cruzain Triton -1.6% and Cruzain noTriton 25.1µM*.
`COC[C@H]1OC=C[C@@H](OC)[C@@H]1OC` gave Cruzain Triton -2.2% and Cruzain noTriton 6.6%.
For CCn1c(NC(=S)Nc2ccccc2)nc2ccccc21 the results were Cruzain Triton -2.4% and Cruzain noTriton 25.1µM*.
For CS(=O)(=O)Nc1ccc(-c2nc3ccccc3s2)cc1 the results were Cruzain Triton -17.7% and Cruzain noTriton -6.3%.
`Cc1ccc(C)c(N2CCN(C(=O)c3c(C)oc4nc(C)nc(N5CCOCC5)c34)CC2)c1` gave Cruzain Triton -0.7% and Cruzain noTriton inconclusive.
For Cc1cc2nn(-c3cccc4ccccc34)nc2cc1N the results were Cruzain Triton -3.3% and Cruzain noTriton 15.8µM*.
Screening CCCCCC(=O)Nc1nc(C)c(-c2csc(Nc3ccc(Cl)cc3)n2)s1 returned Cruzain Triton -5.8% and Cruzain noTriton 12.6µM*.
Oc1oc(-c2ccco2)nc1C=Nc1ccccc1 was read as Cruzain Triton -20.6% and Cruzain noTriton -9.2%.
For COc1cccc(-n2c(SCc3ccccc3C)nc3c([nH]c4ccccc43)c2=O)c1 the results were Cruzain Triton 0.0% and Cruzain noTriton 3.98µM*.
`CCc1nn(CC(=O)N2CCN(c3cccc(C)c3)C(C)C2)c(=O)c2cc3sccc3n12` (stereo unspecified) gave Cruzain Triton -2.9% and Cruzain noTriton 23.1%.
COc1ccc(N(CC(=O)NCCc2ccc(C)cc2)S(=O)(=O)c2c(C)nn(C)c2C)cc1 was read as Cruzain Triton -3.4% and Cruzain noTriton inconclusive.
COc1ccc(S(=O)(=O)Nc2ccc(F)cc2)cc1N(C)S(=O)(=O)c1ccc(Cl)cc1 was read as Cruzain Triton -3.4% and Cruzain noTriton 20µM*.
Screening COc1cccc(Cn2c(=O)cc(C)c3c(C)nn(-c4ccc(C)cc4)c32)c1 returned Cruzain Triton -1.3% and Cruzain noTriton -7.2%.
Screening Cc1ccc(CNC(=O)Cn2c(=O)n(Cc3ccccc3)c(=O)c3sc4ccccc4c32)cc1 returned Cruzain Triton -1.3% and Cruzain noTriton 4.9%.
`Cc1ccc(C(=O)C(OC(=O)CNC(=O)c2ccc(Cl)cc2)c2ccccc2)cc1` (stereo unspecified) gave Cruzain Triton 6.31µM* and Cruzain noTriton 10µM*.
For COc1ccc(Nc2oc(-c3ccc(COc4ccc(OC)cc4)o3)nc2C#N)cc1 the results were Cruzain Triton -3.1% and Cruzain noTriton -28.5%.
`COc1cccc(NC(=O)c2ccc(-c3nc(COc4ccccc4)c(C)o3)cc2)c1` gave Cruzain Triton -1.8% and Cruzain noTriton -7.2%.
`CCOC(=O)c1ccc(N=Cc2nc(-c3ccccc3)oc2OC(C)=O)cc1` gave Cruzain Triton 14.1µM* and Cruzain noTriton -27.0%.
For CCCn1c2ccccc2c2cnn(CC(=O)NCc3ccc(OC)cc3)c(=O)c21 the results were Cruzain Triton 1.8% and Cruzain noTriton -3.4%.
N#Cc1cc2ccccc2nc1SCC(=O)Nc1ccc(S(=O)(=O)N2CCCC2)cc1 was read as Cruzain Triton -4.5% and Cruzain noTriton inconclusive.
COc1cccc(NS(=O)(=O)c2ccc3[nH]cc(C(=O)NCCc4ccccc4)c(=O)c3c2)c1 was read as Cruzain Triton -2.5% and Cruzain noTriton 12.6µM*.
`Cc1ccc(NC(=O)Cc2nnc(SCC(=O)c3ccc(Br)cc3)n2C)cc1Cl` gave Cruzain Triton 6.6% and Cruzain noTriton 12.6µM*.
For CC(/C=N/Nc1nnc2c(n1)[nH]c1ccccc12)=C\c1ccco1 the results were Cruzain Triton -1.8% and Cruzain noTriton 10µM*.
Screening O=C(Nc1nc(-c2ccccc2)cs1)C1COc2ccccc2O1 (stereo unspecified) returned Cruzain Triton -2.9% and Cruzain noTriton 25.1µM*.
Screening CCCCOc1cccc(C(=O)N(Cc2ccc(C)o2)c2ccccn2)c1 returned Cruzain Triton -6.4% and Cruzain noTriton -8.6%.
Screening CC1=C(C(=O)Nc2ccccc2)C(c2ccccc2C)n2ncc(C(=O)Nc3ccccc3)c2N1 (stereo unspecified) returned Cruzain Triton -8.4% and Cruzain noTriton -9.0%.
Cc1cccnc1Nc1nc(-c2ccc(O)cc2)cs1 was read as Cruzain Triton -6.4% and Cruzain noTriton -6.4%.
Screening CCOC(=O)c1sc2ccccc2c1S(=O)(=O)N1CCN(c2ccccc2F)CC1 returned Cruzain Triton -4.5% and Cruzain noTriton -27.0%.
For O=C(COC(=O)CCC1CCCC1)Nc1nc2c(F)c(F)c(F)cc2s1 the results were Cruzain Triton -3.7% and Cruzain noTriton 10µM*.
Screening COc1cccc(Cn2c(=O)c(-c3cc(F)cc(F)c3)nc3cnc(N4CCNCC4)nc32)c1 returned Cruzain Triton -1.1% and Cruzain noTriton -2.7%.
For O=C(Nc1ccc(S(=O)(=O)N2CCCC2)cc1)C1COc2ccccc2O1 (stereo unspecified) the results were Cruzain Triton -5.1% and Cruzain noTriton 0.5%.
Cc1ccc(C(=O)NCc2ccc3c(c2)CCN3C(=O)c2ccc(C)cc2)cc1 was read as Cruzain Triton -1.3% and Cruzain noTriton -5.0%.
Screening CCC(Sc1nc2nccnc2c(=O)n1Cc1ccc(C)cc1)C(=O)NC1CCCCC1 (stereo unspecified) returned Cruzain Triton -0.1% and Cruzain noTriton 6.8%.
For Cc1ccc(Cc2nc3ccccc3nc2SCC(=O)N2CCCCC2C)cc1 (stereo unspecified) the results were Cruzain Triton -6.0% and Cruzain noTriton -0.7%.
`CCOC(=O)C1=C(C)Nc2sc(C(=O)c3ccc(OC)cc3)c(N)c2C1c1ccc(C(=O)OC)cc1` (stereo unspecified) gave Cruzain Triton -3.4% and Cruzain noTriton 31.6µM*.

Compound activity from PubChem.
